Reference: PubChem BioAssay (EPA / NIEHS)
Records with an inconclusive call do not appear. Active and inactive are the calls of the source. How the source made its calls: active means hit-call score of the fitted dose curve at least 0.9, where 1 is the maximum; inconclusive means response in the unintended direction; inactive means score below 0.9.

Columns and labels:
[1] = molecular target: human CYP1A2, CYP1A2 (gene 1544) (UniProt P05177); experiment: NVS_ADME_hCYP1A2: NovaScreen (NVS) CYP450-related Enzyme Activity (ADME) Assay for human CYP1A2 (AID 2283102)
human CYP1A2, CYP1A2 (gene 1544), sequence (P05177 whole entry, looked up): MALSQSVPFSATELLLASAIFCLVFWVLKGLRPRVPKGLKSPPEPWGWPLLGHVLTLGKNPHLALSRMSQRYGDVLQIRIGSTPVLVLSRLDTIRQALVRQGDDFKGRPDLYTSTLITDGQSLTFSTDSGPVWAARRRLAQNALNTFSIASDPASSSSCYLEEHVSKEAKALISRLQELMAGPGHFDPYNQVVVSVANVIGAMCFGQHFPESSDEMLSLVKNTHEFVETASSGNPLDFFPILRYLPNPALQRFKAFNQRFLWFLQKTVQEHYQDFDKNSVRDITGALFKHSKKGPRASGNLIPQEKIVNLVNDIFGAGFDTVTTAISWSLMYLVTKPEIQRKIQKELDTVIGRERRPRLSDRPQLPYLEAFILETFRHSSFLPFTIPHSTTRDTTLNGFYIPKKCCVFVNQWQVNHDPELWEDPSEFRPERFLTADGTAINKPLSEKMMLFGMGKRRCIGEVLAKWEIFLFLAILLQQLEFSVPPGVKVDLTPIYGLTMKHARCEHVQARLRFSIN
Summary of the method: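 Recombinant human CYP1A2 from insect cells, cell-free, fluorogenic substrate; read 0.5 h after dosing with loss of fluorescence signal indicating inhibition. Primary screen in duplicate at 10 uM, acetonitrile as negative control.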

[2] = molecular target: rat CYP2C11, Cyp2c11 (gene 29277) (UniProt P08683); experiment: NVS_ADME_rCYP2C11: NovaScreen (NVS) CYP450-related Enzyme Activity (ADME) Assay for rat CYP2C11 (AID 2283118)
rat CYP2C11, Cyp2c11 (gene 29277), sequence (P08683 whole entry, looked up): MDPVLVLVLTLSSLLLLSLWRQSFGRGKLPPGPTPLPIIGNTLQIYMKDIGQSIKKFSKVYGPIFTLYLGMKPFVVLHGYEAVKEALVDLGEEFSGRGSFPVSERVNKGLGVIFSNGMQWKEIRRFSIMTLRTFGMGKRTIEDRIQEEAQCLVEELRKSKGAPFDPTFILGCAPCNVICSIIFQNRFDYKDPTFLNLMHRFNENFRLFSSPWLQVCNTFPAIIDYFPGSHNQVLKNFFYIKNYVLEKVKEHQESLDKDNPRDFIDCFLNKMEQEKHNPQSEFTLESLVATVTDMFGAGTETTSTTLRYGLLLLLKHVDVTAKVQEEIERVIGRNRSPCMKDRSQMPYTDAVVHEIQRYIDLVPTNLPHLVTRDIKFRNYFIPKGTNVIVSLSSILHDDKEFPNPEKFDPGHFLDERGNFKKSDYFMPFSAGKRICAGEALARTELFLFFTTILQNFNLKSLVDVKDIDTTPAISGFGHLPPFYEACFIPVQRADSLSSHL
Summary of the method: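 Cell-free recombinant rat enzyme with fluorescent substrate; readout 0.33 h after dosing, loss of signal versus acetonitrile control. Initial duplicate single-point at 10 uM; actives rerun in concentration series.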

[3] = molecular target: human Esterase Plasma (ES), BCHE (gene 590) (UniProt P06276); experiment: NVS_ENZ_hES: NovaScreen (NVS) Enzymatic Assay for human Esterase Plasma (ES) (AID 2283157)
human Esterase Plasma (ES), BCHE (gene 590), sequence (P06276 whole entry, looked up): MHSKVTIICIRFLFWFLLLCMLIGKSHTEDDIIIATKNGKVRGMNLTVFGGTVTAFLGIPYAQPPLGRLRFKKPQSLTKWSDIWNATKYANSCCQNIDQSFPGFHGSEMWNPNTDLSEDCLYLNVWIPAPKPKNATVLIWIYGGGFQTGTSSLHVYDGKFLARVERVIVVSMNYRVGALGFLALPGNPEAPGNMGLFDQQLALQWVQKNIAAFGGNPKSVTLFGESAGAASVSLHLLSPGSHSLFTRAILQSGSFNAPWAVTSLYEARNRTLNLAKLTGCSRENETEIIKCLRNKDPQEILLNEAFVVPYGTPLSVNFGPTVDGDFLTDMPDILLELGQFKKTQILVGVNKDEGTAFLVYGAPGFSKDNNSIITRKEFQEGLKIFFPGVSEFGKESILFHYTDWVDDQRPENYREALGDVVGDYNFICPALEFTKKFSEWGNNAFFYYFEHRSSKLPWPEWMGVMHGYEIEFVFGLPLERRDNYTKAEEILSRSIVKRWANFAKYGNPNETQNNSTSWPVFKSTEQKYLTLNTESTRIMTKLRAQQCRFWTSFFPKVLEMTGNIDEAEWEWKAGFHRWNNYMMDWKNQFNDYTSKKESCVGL
Experimental: NVS_ENZ_hES is a biochemical, single-readout assay that uses extracted gene-proteins from Human plasma in a cell-free assay. Measurements were taken 0.25 hour after chemical dosing in a 96-well plate.NVS_ENZ_hES is one of one assay component(s) measured or calculated from the NVS_ENZ_hES assay. It is designed to make measurements of enzyme activity, a form of enzyme reporter, as detected with absorbance signals by Colorimetric technology.Data from the assay component NVS_ENZ_hES was analyzed into 1 assay endpoint. This assay endpoint, NVS_ENZ_hES, was analyzed in the positive analysis fitting direction relative to DMSO as the negative control and baseline of activity. […] Furthermore, this assay endpoint can be referred to as a primary readout, because this assay has produced multiple assay endpoints where this one serves a enzymatic activity function. […]
Binding assays used specific radioligands (tritiated, iodinated) with non-radioactive competitive displacement ligands in agonist or antagonist protocols (as indicated) and various reference compounds and inhibitors to titrate specific binding to receptors and transporters. Most enzyme assays (CYPs, kinases, phosphatases, proteases, HDACs) used recombinant protein and specific substrates (fluorescence mostly, some colorimetric and radioactive) and inhibitors, followed by a biochemical separation of substrate and product. […]

## Cc1ccc([N+](=O)[O-])cc1N
[1]
  outcome: inactive

## CCOC(=O)C1=NOC(c2ccccc2)(c2ccccc2)C1
[2]
  outcome: inactive

## Fc1ccc(Br)cc1
[3]
  outcome: inactive

## CC(C)[N+](C)(CCOC(=O)C1c2ccccc2Oc2ccccc21)C(C)C
[3]
  AC50: 2.02 µM (active)
